Target: Torsin-1A (Homo sapiens) (UniProt O14656)
Experiment: TOR1A wild-type binding on microarray – cell lysate, small-molecule microarray, lysate, 635/667 nm, primary screen (AID 1149)
Details: COS7 hTOR1A-WT lysate, 635 nm fluorescence, higher = more signal

Torsin-1A (Homo sapiens), sequence (O14656 whole entry, looked up): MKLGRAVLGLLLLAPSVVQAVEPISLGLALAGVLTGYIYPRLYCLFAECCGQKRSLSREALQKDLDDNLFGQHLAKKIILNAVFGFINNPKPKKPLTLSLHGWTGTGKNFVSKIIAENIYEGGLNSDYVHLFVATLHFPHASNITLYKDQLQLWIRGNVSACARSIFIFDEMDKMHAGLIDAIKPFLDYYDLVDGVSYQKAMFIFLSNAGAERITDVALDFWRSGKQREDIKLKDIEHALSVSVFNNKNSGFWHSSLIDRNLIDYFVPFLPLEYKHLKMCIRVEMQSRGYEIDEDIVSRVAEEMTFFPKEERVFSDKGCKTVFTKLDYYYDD

Structure (SMILES)	composite z-score
[N-]=[N+]=Nc1ccccc1C[C@@]1(C(=O)NCC(O)CO)N=C(c2ccc(OCCCO)cc2)O[C@@H]1c1ccccc1 (stereo not given in full)	0.744
C=C(CCCC)/C(=C/C[C@H](OC(=O)c1ccncc1)c1cccc(OCCO)c1)c1cnc2ccccc2c1	0.947
COCCOC(=O)N1C(=O)[C@@]2(c3cc(C#Cc4ccc(OC)cc4)ccc31)[C@H](c1ccc(OCCO)cc1)N1[C@H](c3ccccc3)[C@H](c3ccccc3)OC(=O)[C@H]1[C@@H]2C(=O)NC[C@H](O)c1ccccc1	0.677
CCOC(=O)C1=CC[C@@H](c2ccc(OC)cc2)N(S(=O)(=O)c2ccc(C)cc2)[C@H]1c1ccc(C)cc1	-0.414
COCCOC(=O)N1C(=O)[C@@]2(c3cc(C#CCCO)ccc31)[C@H](c1ccc(OCCO)cc1)N1[C@H](c3ccccc3)[C@H](c3ccccc3)OC(=O)[C@H]1[C@@H]2C(=O)N1CCCCCCC1	0.862
COC(=O)[C@@]1(Cc2ccc(F)cc2)[C@H]2c3cc(C(=O)N4CCCC4)n(Cc4cc(F)cc5c4OCOC5)c3C[C@H]2CN1C(=O)c1ccccc1	-0.659
C=C(CCCC)/C(=C/C[C@H](OC(=O)c1ccncc1)c1ccc(OCCO)cc1)c1cnc2ccccc2c1	1.03
C=CCOC(=O)[C@@H]1[C@H]2C(=O)O[C@H](c3ccccc3)[C@H](c3ccccc3)N2[C@H](c2ccc(OCCOC(=O)[C@H]3C[C@H]4C(=O)N5CCC[C@H]5C(=O)N4[C@H]3c3cccc(OCCO)c3)cc2)[C@@]12C(=O)Nc1ccc(I)cc12	0.438
COc1ccc([Si](C)(C)[C@H]2[C@H](CC(=O)N3Cc4ccccc4C[C@H]3CO)O[C@@]3(C(=O)N(C)c4c(Br)cc(C)cc43)[C@@H]2C)cc1	0.573
CCCC[C@H]1OB(O)C[C@H]2C1=C(COc1ccccc1)C[C@H]1C(=O)C=CC(=O)[C@H]12	0.372
COCCOC(=O)N1C(=O)[C@@]2(c3cc(C#CCC(C(=O)OC)C(=O)OC)ccc31)[C@H](C(=O)Nc1nc3ccccc3s1)[C@H]1C(=O)O[C@H](c3ccccc3)[C@H](c3ccccc3)N1[C@@H]2c1ccc(O)cc1	0.391
COC(=O)[C@@]1(Cc2ccc(OC)cc2)[C@H]2c3cc(C(=O)N4CCCC4)n(Cc4ccc(Cl)c(C(F)(F)F)c4)c3C[C@H]2CN1C(=O)c1ccccc1	0.557
Cc1ccc(F)cc1S(=O)(=O)N[C@H]1CCN(Cc2ccc(OC(C)C)cc2)C1	0.149
COCCOC(=O)N1C(=O)[C@@]2(c3cc(C#CCNC(N)=O)ccc31)[C@H](C(=O)Nc1nc3ccccc3s1)[C@H]1C(=O)O[C@H](c3ccccc3)[C@H](c3ccccc3)N1[C@@H]2c1ccccc1OCCO	0.508
CCCCC(O)C1C=CC2C(=O)N(c3ccccc3)C(=O)C2N1Nc1ccc([N+](=O)[O-])cc1 (stereo not given)	0.47
CCCN1C(=O)[C@@]2(c3ccc([N+](=O)[O-])cc3)CC(=O)N(CC34CC5CC(CC(C5)C3)C4)[C@@H]2c2ccc(CO)cc21	-1.21
O=C1C=C(c2ccccc2)C(=O)C2=C1CC([C@H]1Oc3ccccc3S(=O)(=O)N3CCC[C@@H]13)=CC2	-0.295
O=C1[C@H]2C=C(I)[C@H](C[C@@H]2OCCCCCCO)[C@@]12CO2	0.349

Structure (SMILES)	composite z-score
N#Cc1ccc(-c2cccc(=O)o2)cc1	0.435
N#Cc1ccc(NN2C(C(O)C3CC=CCC3)C=CC3C(=O)N(c4ccccc4)C(=O)C32)cc1 (stereo not given)	-0.694
COC(=O)C(CC#Cc1ccc2c(c1)[C@]1(C(=O)N2)[C@H](c2ccc(OCCO)cc2)N2[C@H](c3ccccc3)[C@H](c3ccccc3)OC(=O)[C@H]2[C@@H]1C(=O)N1CCCCCCC1)C(=O)OC	2.01
COCCOC(=O)N1C(=O)[C@@]2(c3ccccc31)[C@H](c1ccc(O)cc1)N1[C@H](c3ccccc3)[C@H](c3ccccc3)OC(=O)[C@H]1[C@@H]2C(=O)N1CCCCCCC1	1.32
COc1ccc(C(O)C2C=CC3C(=O)N(c4ccccc4)C(=O)C3N2Nc2ccc([N+](=O)[O-])cc2)c2ccccc12 (stereo not given)	0.771
O=C1c2ccccc2[C@@]2(Cc3ccccc3N(Cc3ccccc3)C2=O)[C@H](c2ccc(CO)cc2)N1Cc1ccccc1Cl	-1.29
O=C1[C@@H]2[C@@H](CC(COc3ccccc3)=C([C@H](O)CCc3ccccc3)[C@@H]2CO)C(=O)N1Cc1ccccc1	-0.19
COCCOC(=O)N1C(=O)[C@@]2(c3cc(C#CCC(C(=O)OC)C(=O)OC)ccc31)[C@H](C(N)=O)[C@H]1C(=O)O[C@H](c3ccccc3)[C@H](c3ccccc3)N1[C@@H]2c1ccc(O)cc1	0.551
CN(C)CCCNC(=O)[C@@]1(C)c2ccccc2C(=O)N(Cc2ccc(OC(F)(F)F)cc2)[C@H]1c1ccc(CO)cc1	-0.924
CCCC=C(CCC)[C@@H](NC(=O)OCC(C)C)c1ccc(C(=O)OC)cc1	0.841
COc1ccc(CCNC(=O)[C@@H]2c3ccccc3C(=O)N(Cc3ccccc3OC)[C@H]2c2ccc(CO)cc2)cc1	0.824
CCCC#C[Si](O[C@H](CC)c1cn(Cc2ccccc2)nn1)(C(C)C)C(C)C	0.732
[N-]=[N+]=NCc1ccccc1[C@@H]1OC(c2ccc(OCCCO)cc2)=N[C@]1(Cc1ccccc1N=[N+]=[N-])C(=O)O	0.177
CN(C)CCCNC(=O)[C@@H]1c2ccccc2C(=O)N(Cc2ccccc2C(F)(F)F)[C@H]1c1ccc(CO)cc1	0.0406
C=CCNC(=O)[C@H]1[C@@H]2C(=O)O[C@@H](c3ccccc3)[C@@H](c3ccccc3)N2[C@@H](c2ccc(OCCO)cc2)[C@]12C(=O)Nc1ccccc12	0.0646
O=C1O[C@@H](c2ccccc2)[C@@H](c2ccccc2)N2[C@@H](c3ccccc3OCCO)[C@]3(C(=O)Nc4ccc(C#CCCO)cc43)[C@@H](C(=O)NC[C@H](O)c3ccccc3)[C@H]12	1.49
C[C@]1(C(=O)O)c2ccccc2C(=O)N(Cc2cc(F)cc(C(F)(F)F)c2)[C@H]1c1ccc(CO)cc1	-0.0875
